Assay [1] is described as follows: yeast TOR pathway RPL19A-GFP modulators, primary screen, cell-based, S. cerevisiae, multiplex flow cytometry (AID 1862; in the data active = percent of DMSO control GFP below about 86%;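 note: lower values mimic rapamycin by blocking the RPL19A rise seen in DMSO cells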). The note with it: S. cerevisiae RPL19A-GFP strain, flow cytometry fluorescence, 3 h; at 10 µM; stronger effect = lower value.
Assay [2] can be described thus: modulators of MEP2-GFP levels in yeast, primary screen, S. cerevisiae, multiplex flow cytometry (AID 1867;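 active = GFP response, as percent of the DMSO control, above the screen-wide mean plus 3 SD, about 139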;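 note: median GFP channel fluorescence of barcode-gated MEP2-GFP cells measured by flow cytometry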). The note with it: S. cerevisiae MEP2-GFP strain, 3 h, at 10 µM, stronger effect = higher value, 100% means same as DMSO wells.
Assay [3] can be described thus: modulators of CIT2-GFP expression in yeast, primary screen, S. cerevisiae, GFP fusion, multiplex flow cytometry (AID 1870;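 active = percent response above a set limit, the screen-wide mean plus 3 SD, cut at about 130% in these data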;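 note: barcoded CIT2-GFP strain pooled with four other GFP strains with rapamycin as positive control; median GFP fluorescence per well over plate mean of DMSO wells so 100% = DMSO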). The note with it: 3 h, at 10 µM, stronger effect = higher value.
A short description of assay [4]: modulators of LAP4-GFP expression in yeast, primary screen, S. cerevisiae, multiplex flow cytometry (AID 1873;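 active = GFP signal, as percent of the solvent control, above the screen mean plus 3 SD, about 149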). The note with it: 3 h, at 10 µM, stronger effect = higher value.
Assay [5] in a line: modulators of AGP1-GFP expression in yeast TOR pathway, primary screen, cell-based, multiplex flow cytometry, S. cerevisiae (AID 1887;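 active = GFP signal above the screen-wide mean plus 3 SD, that is over about 124.5% of the solvent control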;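 note: AGP1-GFP fusion strain of S. cerevisiae within a five-strain barcoded multiplex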). The note with it: 3 h, at 10 µM, stronger effect = higher value.
A short description of assay [6]: inhibitors of CD8+ T cell-vesicle binding, pilot screen, LFA-1/ICAM-1 modulator project, MLPCN validation set, flow cytometry (AID 2523;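 active = response below a set limit, under 55% cells CD8-positive and vesicle-bound, and CD8 cells' 90th-percentile brightness under 279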;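 for vesicle binding response: mean PE anti-B7-1 fluorescence of CD8+ cells relative to row control; 100% = QL9-loaded vesicles with DMSO vehicle in the same plate row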). The conditions noted are these: 2C mouse CD8+ T cells, at 7 µM, stronger effect = lower value; double positive events: measured here: CD8+/vesicle+ event percentage.
For assay [7], the target named is Integrin beta-1 (Homo sapiens) + Integrin alpha-4 (Homo sapiens) (UniProt P13612+P05556). In words: inhibition of HUTS-21 binding to VLA-4, pilot screen, VLA-4 allosteric modulator project, U937 cells, HUTS-21 mAb, flow cytometry, validation set (AID 2674;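 active = inhibition above 50%, about 3 SD of the validation set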;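 note: antibody binding induced by the VLA-4 ligand LDV present at three times its Kd; 0% = LDV ligand with antibody and no compound and 100% = antibody without LDV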). The conditions noted are these: HUTS-21 LIBS mAb binding, at 6.7 µM, stronger effect = higher value, binding induced by LDV ligand.

A short description of assay [8]: superoxide lowering in aged yeast cells, pilot screen, validation compound set (AID 2706;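 active = superoxide response below 65% of plate, a cut near 3 SD across the whole screen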;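 note: yeast exposed to compound for one week at 30 degrees C before staining; 100% = mean of all compound wells on the same plate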). The conditions noted are these: S. cerevisiae aging, superoxide DHE fluorescence; at 10 µM; stronger effect = lower value.
The target of assay [9] is Beta-adrenergic receptor kinase 1 (Homo sapiens) (UniProt P25098). Put plainly: GRK2 binders displacing RNA aptamer, biochemical, validation, human GRK2, bead flow cytometry (AID 488806;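 active = aptamer binding inhibition above 30%, about 3 SD of noise from non-fluorescent compounds; inactive = inhibition at or below 30%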). The note with it: bead-bound GRK2, FAM-aptamer displacement, at 10 µM, stronger effect = higher value.
Assay [10] concerns the target Beta-2 adrenergic receptor (Homo sapiens) (UniProt P07550). Put plainly: beta2AR agonists driving receptor internalization, pilot screen, cell-based, FAP fluorogen, flow cytometry, validation set (AID 504459).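 Note: agonist-driven loss of surface beta2AR via internalization measured by FAP dye flow cytometry.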 The conditions noted are these: Am2.2-beta2AR cells, FAP surface receptor flow cytometry; at 10 µM; stronger effect = higher value.
The target of assay [11] is AP-2 complex subunit beta (Homo sapiens) (UniProt P63010). Put plainly: inhibitors of arrestin peptide binding to AP2, pilot screen, biochemical, validation set, GST-AP2 beads, flow cytometry (AID 504541;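 active = inhibition above 54%, about 3 SD of non-fluorescent compounds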;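 note: AP2 carries R879A mutation and is captured from E. coli lysate; bead-bound FITC arrestin peptide fluorescence measuring arrestin peptide binding to AP2; 0% = DMSO wells and 100% = excess unlabeled arrestin peptide control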). The conditions noted are these: FITC arrestin peptide, at 10 µM, stronger effect = higher value, AP2 beta2 appendage fragment, R879A mutant.
Assay [12] is described as follows: yeast V-ATPase proton transport modulators, S. cerevisiae, pHLuorin, HTS validation (AID 504600; in the data active = response above about 15%;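 note: plate controls were DMSO for no effect and reference compound for full effect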). The conditions noted are these: S. cerevisiae pHLuorin cytosolic pH, at 10 µM, stronger effect = higher value.
Assay [13] concerns anti-desmoglein-3 scFv antibody binding to human DSG3. In words: inhibitors of anti-DSG3 scFv binding to DSG3, pilot screen, biochemical, validation compound set, bead-based, flow cytometry (AID 588368;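 active = binding below the plate cutoff, the plate median minus 3 SD, with a reading above zero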;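 note: signal is the median channel fluorescence of bead-bound GFP antibody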). The conditions noted are these: Protein G beads, DSG3-Fc, scFv-GFP binding, at 10 µM, stronger effect = lower value.
A short description of assay [14]: inhibitors of fungal efflux pumps CDR1, CDR2, MDR1, pilot screen, validation compound set, multiplex, phenotypic (AID 588506;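 active = efflux inhibition above 0.42, the validation set average plus 4 SD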;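 note: Nile Red retained in cells so higher fluorescence means more efflux inhibition; 0 = negative control wells and 1 = enniatin B 25 µM full block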). The note with it: S. cerevisiae pump-expressing triplex, Nile Red efflux flow cytometry; at 10 µM; stronger effect = higher value; the pumps come from Candida albicans.
In assay [15] the target is ATP-binding cassette sub-family B member 6 (Homo sapiens) (UniProt Q9NP58). Put plainly: ABCB6 transporter inhibitors, pilot screen, K562-ABCB6 cells, flow cytometry, validation set (AID 588550;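 active = inhibition above the screen-wide mean plus 3 SD, about 51%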;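 note: 0% = DMSO wells and 100% = benzethonium chloride 70 µM positive control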). The conditions noted are these: K562-ABCB6 porphyrin accumulation, 1 h, at 10 µM, stronger effect = higher value.
Assay [16] is described as follows: promoters of myeloid differentiation in arrested cells, primary screen, cell-based, GFP/MAC1 double positive, flow cytometry, validation set (AID 588685;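 active = differentiation response of at least 50%, scaled between solvent and reference control, from cells with both markers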;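 note: compound exposure lasts four days before antibody staining and flow analysis; 0% = DMSO wells and 100% = 5 µM fulvestrant positive control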). The note with it: ER-HoxA9 marrow cells, stronger effect = higher value, normalized: vehicle 0, fulvestrant 100.

Results filed as inconclusive are left out. Calls of active or inactive are those of the source.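 Rule for the calls, unless noted: active = percent response above 42, roughly 3 SD of non-fluorescent test compounds; inactive = the rest.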

ATP-binding cassette sub-family B member 6 (Homo sapiens), sequence (Q9NP58 whole entry, looked up): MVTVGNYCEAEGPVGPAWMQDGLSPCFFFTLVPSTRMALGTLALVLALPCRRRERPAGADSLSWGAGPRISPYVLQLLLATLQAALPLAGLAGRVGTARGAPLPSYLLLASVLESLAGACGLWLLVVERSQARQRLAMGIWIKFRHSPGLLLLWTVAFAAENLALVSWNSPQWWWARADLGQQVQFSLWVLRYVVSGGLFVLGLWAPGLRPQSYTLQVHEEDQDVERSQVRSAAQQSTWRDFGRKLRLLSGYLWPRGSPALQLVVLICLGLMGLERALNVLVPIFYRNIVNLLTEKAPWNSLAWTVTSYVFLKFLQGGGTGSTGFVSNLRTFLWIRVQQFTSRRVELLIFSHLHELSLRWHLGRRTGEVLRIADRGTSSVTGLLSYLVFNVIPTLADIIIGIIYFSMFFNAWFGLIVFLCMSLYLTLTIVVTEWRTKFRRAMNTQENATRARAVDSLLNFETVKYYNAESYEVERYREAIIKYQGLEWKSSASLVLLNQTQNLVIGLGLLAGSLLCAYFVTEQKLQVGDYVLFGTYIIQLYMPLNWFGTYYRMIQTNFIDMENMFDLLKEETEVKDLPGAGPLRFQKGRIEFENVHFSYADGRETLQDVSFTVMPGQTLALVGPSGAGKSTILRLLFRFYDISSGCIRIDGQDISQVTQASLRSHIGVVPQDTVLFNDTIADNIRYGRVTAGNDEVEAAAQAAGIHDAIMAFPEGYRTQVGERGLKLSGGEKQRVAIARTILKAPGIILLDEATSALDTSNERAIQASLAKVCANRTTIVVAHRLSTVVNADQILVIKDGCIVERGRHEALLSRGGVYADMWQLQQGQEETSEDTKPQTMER
Beta-2 adrenergic receptor (Homo sapiens), sequence (P07550 whole entry, looked up): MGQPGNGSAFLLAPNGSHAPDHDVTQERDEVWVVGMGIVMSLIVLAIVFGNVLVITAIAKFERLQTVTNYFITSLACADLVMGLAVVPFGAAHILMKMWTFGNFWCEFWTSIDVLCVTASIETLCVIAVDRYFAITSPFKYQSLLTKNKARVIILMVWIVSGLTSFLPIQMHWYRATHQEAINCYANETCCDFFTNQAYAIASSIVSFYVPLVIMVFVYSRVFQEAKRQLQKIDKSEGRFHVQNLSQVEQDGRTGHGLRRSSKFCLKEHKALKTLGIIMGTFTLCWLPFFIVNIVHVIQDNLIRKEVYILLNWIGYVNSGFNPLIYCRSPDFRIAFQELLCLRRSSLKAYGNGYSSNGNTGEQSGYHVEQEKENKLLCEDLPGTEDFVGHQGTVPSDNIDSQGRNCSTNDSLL
Integrin beta-1 (Homo sapiens) + Integrin alpha-4 (Homo sapiens), sequence (P05556 whole entry, looked up): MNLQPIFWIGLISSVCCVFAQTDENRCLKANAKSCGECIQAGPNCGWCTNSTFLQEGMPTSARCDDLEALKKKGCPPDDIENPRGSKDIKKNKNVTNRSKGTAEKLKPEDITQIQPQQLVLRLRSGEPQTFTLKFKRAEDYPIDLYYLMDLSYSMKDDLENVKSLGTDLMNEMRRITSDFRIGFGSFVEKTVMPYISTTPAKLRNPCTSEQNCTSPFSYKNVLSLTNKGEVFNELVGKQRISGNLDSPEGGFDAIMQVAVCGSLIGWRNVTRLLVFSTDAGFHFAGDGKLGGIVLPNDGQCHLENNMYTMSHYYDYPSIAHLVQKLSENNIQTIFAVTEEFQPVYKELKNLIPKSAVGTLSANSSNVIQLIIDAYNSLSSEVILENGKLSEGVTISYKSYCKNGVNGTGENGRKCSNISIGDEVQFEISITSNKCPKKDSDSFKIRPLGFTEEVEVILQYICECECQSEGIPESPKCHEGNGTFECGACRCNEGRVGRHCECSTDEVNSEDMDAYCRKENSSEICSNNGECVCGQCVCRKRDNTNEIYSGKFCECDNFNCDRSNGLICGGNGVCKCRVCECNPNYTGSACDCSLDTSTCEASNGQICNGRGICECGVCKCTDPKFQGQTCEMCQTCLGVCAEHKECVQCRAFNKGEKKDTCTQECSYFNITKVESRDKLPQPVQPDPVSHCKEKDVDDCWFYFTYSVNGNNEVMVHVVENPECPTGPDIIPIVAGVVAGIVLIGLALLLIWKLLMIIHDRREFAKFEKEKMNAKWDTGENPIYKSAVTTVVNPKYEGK
Integrin beta-1 (Homo sapiens) + Integrin alpha-4 (Homo sapiens), sequence (P13612 whole entry, looked up): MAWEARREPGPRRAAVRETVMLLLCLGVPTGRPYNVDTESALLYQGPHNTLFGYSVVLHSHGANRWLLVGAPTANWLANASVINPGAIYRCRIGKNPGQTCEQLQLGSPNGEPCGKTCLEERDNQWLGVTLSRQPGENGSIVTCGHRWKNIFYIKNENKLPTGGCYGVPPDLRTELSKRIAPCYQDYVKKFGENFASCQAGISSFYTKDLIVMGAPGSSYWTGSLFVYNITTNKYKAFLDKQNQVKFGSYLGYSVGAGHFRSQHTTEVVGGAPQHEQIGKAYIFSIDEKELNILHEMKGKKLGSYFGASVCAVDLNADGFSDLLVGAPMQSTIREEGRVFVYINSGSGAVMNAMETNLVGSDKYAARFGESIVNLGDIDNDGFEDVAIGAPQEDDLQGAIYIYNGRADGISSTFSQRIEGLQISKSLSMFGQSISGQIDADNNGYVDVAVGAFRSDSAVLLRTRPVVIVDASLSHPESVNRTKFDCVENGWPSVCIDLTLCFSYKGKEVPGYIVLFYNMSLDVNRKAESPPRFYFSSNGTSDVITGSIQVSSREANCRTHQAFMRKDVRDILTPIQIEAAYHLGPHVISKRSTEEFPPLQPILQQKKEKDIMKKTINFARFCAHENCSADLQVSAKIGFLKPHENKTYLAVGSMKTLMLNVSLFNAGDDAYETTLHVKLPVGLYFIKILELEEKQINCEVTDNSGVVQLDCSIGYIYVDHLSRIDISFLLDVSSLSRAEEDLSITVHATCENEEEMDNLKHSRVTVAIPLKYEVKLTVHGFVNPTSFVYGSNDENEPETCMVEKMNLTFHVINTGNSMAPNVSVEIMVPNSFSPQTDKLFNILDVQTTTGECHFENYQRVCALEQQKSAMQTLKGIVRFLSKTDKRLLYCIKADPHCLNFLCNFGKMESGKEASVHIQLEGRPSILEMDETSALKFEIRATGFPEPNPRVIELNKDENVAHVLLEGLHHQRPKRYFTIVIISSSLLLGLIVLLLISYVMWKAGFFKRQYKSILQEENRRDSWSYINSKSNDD
Beta-adrenergic receptor kinase 1 (Homo sapiens), sequence (P25098 whole entry, looked up): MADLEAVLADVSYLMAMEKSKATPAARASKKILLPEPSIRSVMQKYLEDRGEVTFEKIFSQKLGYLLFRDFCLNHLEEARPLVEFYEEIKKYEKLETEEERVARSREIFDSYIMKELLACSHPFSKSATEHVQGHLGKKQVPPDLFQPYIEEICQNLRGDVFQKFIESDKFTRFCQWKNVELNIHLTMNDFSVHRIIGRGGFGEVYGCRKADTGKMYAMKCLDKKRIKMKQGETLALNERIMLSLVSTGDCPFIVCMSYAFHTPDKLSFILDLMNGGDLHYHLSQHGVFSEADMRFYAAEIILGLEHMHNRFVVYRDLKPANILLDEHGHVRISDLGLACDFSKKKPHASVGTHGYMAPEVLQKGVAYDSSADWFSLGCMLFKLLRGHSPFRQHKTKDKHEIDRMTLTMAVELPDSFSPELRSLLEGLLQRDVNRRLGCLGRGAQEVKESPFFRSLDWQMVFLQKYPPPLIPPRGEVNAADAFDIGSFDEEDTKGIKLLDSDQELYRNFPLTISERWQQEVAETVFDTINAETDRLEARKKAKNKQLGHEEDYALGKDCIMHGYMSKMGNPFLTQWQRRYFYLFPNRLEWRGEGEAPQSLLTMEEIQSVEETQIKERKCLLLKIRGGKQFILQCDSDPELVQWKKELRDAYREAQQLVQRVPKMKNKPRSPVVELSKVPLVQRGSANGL
AP-2 complex subunit beta (Homo sapiens), sequence (P63010 whole entry, looked up, the tested form may be a part, one chain of several): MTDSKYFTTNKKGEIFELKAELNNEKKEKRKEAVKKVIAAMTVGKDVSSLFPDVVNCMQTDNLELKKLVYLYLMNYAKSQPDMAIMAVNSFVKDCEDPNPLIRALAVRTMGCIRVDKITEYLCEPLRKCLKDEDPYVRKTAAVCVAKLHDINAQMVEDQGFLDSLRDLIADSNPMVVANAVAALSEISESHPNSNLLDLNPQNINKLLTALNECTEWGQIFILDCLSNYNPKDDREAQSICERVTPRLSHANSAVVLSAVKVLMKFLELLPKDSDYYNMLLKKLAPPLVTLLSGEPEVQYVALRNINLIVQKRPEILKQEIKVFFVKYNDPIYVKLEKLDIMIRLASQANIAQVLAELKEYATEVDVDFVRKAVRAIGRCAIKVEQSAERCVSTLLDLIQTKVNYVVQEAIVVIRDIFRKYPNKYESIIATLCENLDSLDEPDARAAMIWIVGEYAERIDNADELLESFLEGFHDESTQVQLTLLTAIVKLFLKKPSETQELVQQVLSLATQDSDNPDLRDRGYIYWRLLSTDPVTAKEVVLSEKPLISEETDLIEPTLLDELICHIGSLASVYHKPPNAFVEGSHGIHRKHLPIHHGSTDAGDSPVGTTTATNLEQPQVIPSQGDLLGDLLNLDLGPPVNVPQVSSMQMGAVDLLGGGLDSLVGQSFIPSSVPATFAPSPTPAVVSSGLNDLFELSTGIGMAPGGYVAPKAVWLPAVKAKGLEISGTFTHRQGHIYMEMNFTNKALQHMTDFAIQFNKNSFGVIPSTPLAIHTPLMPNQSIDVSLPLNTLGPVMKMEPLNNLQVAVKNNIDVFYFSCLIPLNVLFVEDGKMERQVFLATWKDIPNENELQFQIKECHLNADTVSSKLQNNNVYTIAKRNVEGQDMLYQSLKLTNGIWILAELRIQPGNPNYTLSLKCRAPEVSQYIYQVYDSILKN

Regarding `O=C(CC1(O)C(=O)Nc2ccccc21)c1ccccc1O` (stereo not given), the percent of DMSO control GFP in assay [1] was 100% (inactive). Also, the GFP response vs DMSO in [2] is 104% (inactive); in assay [4], 103% (inactive). Also, the percent response of DMSO control in assay [3] is 97.8% (inactive). Besides, the GFP response, % of DMSO in assay [5] is 101% (inactive). In [6], this compound displayed a double positive events of 61.5%. Also, the vesicle binding response in assay [6] was 195% (inactive). The inhibition is -6.68% (inactive) in assay [7], -2.48% (inactive) in [11] and 3% (inactive) in assay [15]. Moreover, the superoxide response (% of plate) in assay [8] is 102% (inactive). Moreover, the aptamer binding inhibition in [9] is 3% (inactive). Besides, the results for the response in assay [10] and in [12] were 5.92% (inactive) and 17.1% (active), respectively. Also, in assay [13], the binding (% of control) is 99.5% (inactive). The efflux inhibition (fraction of control) in assay [14] is -0.04 (inactive). Also, in [16], the differentiation response was 12.9% (inactive).

For the compound `Cc1ccc(Cl)c(Nc2ccccc2C(=O)O)c1Cl`, the percent of DMSO control GFP in assay [1] is 98.9% (inactive). The GFP response vs DMSO in [2] is 103% (inactive); in [4], 114% (inactive). For the same compound, the percent response of DMSO control in [3] was 94.4% (inactive). For the same compound, the GFP response, % of DMSO in [5] is 98% (inactive). The double positive events in assay [6] was 60.7%. Moreover, in assay [6], the vesicle binding response was 123% (inactive). The results for the inhibition in assay [7], in [11] and in [15] were 2.29% (inactive), 1.34% (inactive) and 2% (inactive), respectively. The superoxide response (% of plate) in [8] is 95.2% (inactive). The aptamer binding inhibition in assay [9] was 2% (inactive). Moreover, the response is -14.2% (inactive) in [10] and 11.1% (inactive) in [12]. In assay [13], the binding (% of control) is 103% (inactive). In addition, the efflux inhibition (fraction of control) in assay [14] was -0.13 (inactive). Also, in assay [16], the differentiation response was -4.99% (inactive).

As for `COc1cc(CNCCc2c[nH]c3ccccc23)cc(Cl)c1OCC(N)=O`, the percent of DMSO control GFP in [1] was 107% (inactive). Moreover, the GFP response vs DMSO in assay [2] was 97.4% (inactive); in assay [4], 94% (inactive). In addition, the percent response of DMSO control in [3] was 102% (inactive). Further, the GFP response, % of DMSO in [5] is 97.2% (inactive). In addition, in assay [6], the double positive events was determined as 66.2%. Besides, the vesicle binding response in assay [6] is 340% (inactive). Moreover, the inhibition in [7] was -7.25% (inactive); in assay [11], -2.94% (inactive); in assay [15] it was 0% (inactive). In addition, the superoxide response (% of plate) in assay [8] is 102% (inactive). For the same compound, in assay [9], the aptamer binding inhibition was -6% (inactive). For the same compound, the results for the response in [10] and in assay [12] were 14.8% (inactive) and 1.24% (inactive), respectively. For the same compound, the binding (% of control) in assay [13] was 99.9% (inactive). The efflux inhibition (fraction of control) in assay [14] is 0.3 (inactive). The differentiation response in [16] was -10.4% (inactive).

Take `CC1(C)CC(=O)C(C2=NC(C)(C)Cc3ccccc32)=C(O)C1`: the percent of DMSO control GFP in assay [1] is 103% (inactive). Besides, the GFP response vs DMSO in [2] was 100% (inactive); in assay [4], 92.7% (inactive). Further, the percent response of DMSO control in assay [3] was 108% (inactive). In addition, the GFP response, % of DMSO in assay [5] was 101% (inactive). The compound further yielded a double positive events in assay [6] of 59.3%. Moreover, in assay [6], the vesicle binding response is 48.2% (inactive). Further, the results for the inhibition in [7], in assay [11] and in [15] were -2.53% (inactive), 17.9% (inactive) and 13% (inactive), respectively. The superoxide response (% of plate) in assay [8] was 103% (inactive). Besides, the aptamer binding inhibition in [9] is 4% (inactive). The results for the response in assay [10] and in assay [12] were -9.99% (inactive) and 1.49% (inactive), respectively. Moreover, in assay [13], the binding (% of control) is 91.7% (inactive). The efflux inhibition (fraction of control) in assay [14] was 0.14 (inactive). Also, the differentiation response in [16] was -4.64% (inactive).

In the case of `O=C(OCCN1CCOCC1)c1cccs1`, the percent of DMSO control GFP in assay [1] was 104% (inactive). The GFP response vs DMSO was 98.3% (inactive) in assay [2] and 94.7% (inactive) in [4]. Also, the percent response of DMSO control in assay [3] is 113% (inactive). Further, the GFP response, % of DMSO in [5] is 103% (inactive). Besides, in assay [6], the double positive events came to 64.9%. For the same compound, the vesicle binding response in assay [6] is 260% (inactive). In addition, the inhibition in [7] was -3.57% (inactive); in assay [11] it was -4.4% (inactive); in assay [15] it was 1% (inactive). Also, in assay [8], the superoxide response (% of plate) was 88.9% (inactive). The aptamer binding inhibition in assay [9] was 2% (inactive). For the same compound, the response in assay [10] was -11.6% (inactive); in [12], 0.26% (inactive). The binding (% of control) in assay [13] is 91.9% (inactive). Further, the efflux inhibition (fraction of control) in assay [14] was 0.02 (inactive). Further, the differentiation response in assay [16] was 0.24% (inactive).

The record behind these values is PubChem BioAssay.
